High-throughput results: PubChem BioAssay, The Scripps Research Institute Molecular Screening Center
TbREL1 inh = TbREL1 inhibition, primary screen. P86926. TbREL1 RNA ligation, FRET fluorescence. inhibition, % at 9.66 µM. hit rate 0.49% among 89,000;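 active = inhibition above the mean inhibition across all screened compounds plus 3 SD, cut at about 11% in these data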;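 note: 0% = plate median of test wells and 100% = NSC42067 control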
Target sequence (P86926 whole entry, looked up): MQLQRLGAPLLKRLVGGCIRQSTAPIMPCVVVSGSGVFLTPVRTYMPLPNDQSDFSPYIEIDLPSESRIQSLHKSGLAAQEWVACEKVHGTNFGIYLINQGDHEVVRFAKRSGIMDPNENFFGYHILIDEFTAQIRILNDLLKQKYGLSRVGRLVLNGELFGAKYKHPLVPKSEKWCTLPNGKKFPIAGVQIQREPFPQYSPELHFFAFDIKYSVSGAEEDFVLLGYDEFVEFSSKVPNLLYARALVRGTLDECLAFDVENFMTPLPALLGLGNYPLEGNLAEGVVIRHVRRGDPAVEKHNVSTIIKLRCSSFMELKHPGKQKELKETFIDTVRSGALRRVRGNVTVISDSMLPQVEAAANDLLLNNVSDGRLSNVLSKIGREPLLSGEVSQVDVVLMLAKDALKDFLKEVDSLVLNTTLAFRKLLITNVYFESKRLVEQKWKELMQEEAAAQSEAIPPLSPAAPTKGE
TbREL1 confirm = TbREL1 inhibition, confirmation. shares compounds with TbREL1 inh. TbREL1 RNA ligation, FRET fluorescence. inhibition, % at 9.66 µM. hit rate 37% among 390. AID 1117282;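 active = mean inhibition across replicates above a set limit taken from the earlier primary screen, cut at about 11% in these data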;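 note: 0% = REL1 with substrate and DMSO and 100% = REL1 plus control inhibitor NSC42067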
* = called active by the depositor. The entries come from a sample that favours hits as a whole.

SMILES	TbREL1 inh	others
O=c1c2c3c(sc2nc2n1CCCCC2)CCC3	4
COC(=O)[C@]12C[C@H](CC(=O)N3CCN(C(=O)c4ccco4)CC3)C(=O)N(CCc3ccc(OC)c(OC)c3)C1=C[C@H](C(C)C)O[C@@H]2C1CC1	-4
O=C(CCCN1C(=O)/C(=C\c2ccccc2)SC1=S)Nc1ccc(O)cc1	-1
CC(=O)c1ccc(NS(=O)(=O)c2ccccc2)cc1	5
Cc1ccc(C(=O)CSc2nnc(-c3ccccn3)n2-c2ccccc2)cc1	1
CCCC1CCC2(CC1)CCC2OC(=O)Nc1cc(C)cc(C)c1 (stereo unspecified)	0
CC(C)(C)[C@H]1COC(=O)[C@@H](Cc2ccc(F)cc2)CC/C=C/C[C@@H](CC(=O)N[C@@H](CO)Cc2ccccc2)C(=O)N1	-1
CCOc1ccc(S(=O)(=O)N(CC)CC(=O)NCc2ccco2)cc1C	4
CCCCC[C@H](C)N1C[C@@H](COCc2ccccc2)Oc2cc(N3CC[C@@H](O)C3)ccc2S1(=O)=O	2
O=C1C(=O)c2cccnc2-c2ncccc21	43*	TbREL1 confirm=68*
COC(=O)C1=C(C)N(Cc2ccccc2)C(=NCc2ccc3c(c2)OCO3)N[C@H]1c1ccccc1	9
Cn1cccc1C(=O)N1CCN(S(=O)(=O)c2ccc(C(C)(C)C)cc2)CC1	-2
C=CC[C@@H](Cc1ccc(F)cc1)C(=O)OC[C@@H]1CCCN1C(=O)[C@@H](CC=C)CC(=O)N(CCO)Cc1ccccc1	-2
COC(=O)C1=C(C)N(Cc2ccccc2C(F)(F)F)C(=NCc2ccc3c(c2)OCO3)NC1c1ccc(C(F)(F)F)cc1 (stereo unspecified)	14*	TbREL1 confirm=21*
COC(=O)C1=C(C)N(C)C(=NCc2ccc(C(F)(F)F)cc2)NC1c1ccc(C(F)(F)F)cc1 (stereo unspecified)	7
CC(=O)c1c(C)[nH]c(C(=O)Nc2ccccc2C)c1C	-1
COC(=O)C1=C(C)N(Cc2ccc(C(F)(F)F)cc2)C(=NCc2ccccc2C(F)(F)F)NC1c1ccccc1C(F)(F)F (stereo unspecified)	17*	TbREL1 confirm=23*
NS(=O)(=O)c1ccc(NC(=O)c2ccc(S(=O)(=O)N3CCOCC3)o2)cc1	-1
O=C(Nc1ccc(F)cc1)OCc1cn(Cc2cccc(F)c2)nn1	0
CCc1ccc2cc3c(cc2n1)C(=O)c1ccccc1-3	-1
CC(=O)c1cc(-c2ccc(Cl)c(Cl)c2)c(=O)n2c1CCC2	4
COc1cc2c(cc1NC(=O)CSc1nnc(-c3cccnc3)n1-c1ccc(Br)cc1)oc1ccccc12	11*	TbREL1 confirm=6
COC(=O)C1=C(C)N(Cc2ccc(C(F)(F)F)cc2)C(=NCc2ccc3c(c2)OCO3)NC1c1ccccc1C(F)(F)F (stereo unspecified)	17*	TbREL1 confirm=22*
O=C(Nc1nc2c(Br)cccc2s1)c1ccc2c(c1)OCCO2	10
COc1ccc(CCNC(=O)C2CCN(C(=O)c3cccc(Cl)c3)CC2)cc1OC	1
SMILES	TbREL1 inh	others
CC(c1ccccc1)N1CC[C@H]2C=CC[C@@H](C(=O)Nc3ccc(F)c(F)c3)[C@H]2C1=O (stereo partly specified)	-4
COC(=O)C1=C(C)N(Cc2ccccc2C(F)(F)F)C(=NCc2ccc3c(c2)OCO3)NC1c1ccc(Cl)cc1 (stereo unspecified)	11
CCOC(=O)C1CCCCN1C(=O)[C@@H]1CC=C[C@@H]2CCN(c3ccccc3)C(=O)[C@@H]21 (stereo partly specified)	-5
NC(=O)/C(=N\O)c1ccccc1	0
COc1cccc(NC(=O)CSc2nnc(-c3ccco3)c(-c3ccco3)n2)c1	11*	TbREL1 confirm=5
COc1ccc(CN2CCC(CNC(=O)Nc3ccc(Cl)cc3)CC2)cc1	9
COc1cccc(-c2nnc(SCC(=O)OC(C)C)n2-c2ccc(Cl)cc2)c1	-3
CCCOc1ccc(F)cc1-c1cc(C(=O)Nc2ccc(C)c(NS(C)(=O)=O)c2)[nH]n1	-1
O=C(CCN1C(=O)/C(=C\c2ccccc2)SC1=S)Nc1ccc(C(=O)O)cc1	1
COC(=O)C1=C(C)N(Cc2ccccc2C(F)(F)F)C(=NCc2cccc(C(F)(F)F)c2)NC1c1ccc(C(F)(F)F)cc1 (stereo unspecified)	18*	TbREL1 confirm=20*
Nc1ccc(C(=O)O)cc1[N+](=O)[O-]	0
C[C@@H]1CCCCO[C@@H](CN(C)S(C)(=O)=O)[C@@H](C)CN([C@H](C)CO)C(=O)c2cc(N(C)C)ccc2O1	-5
Cc1ccc(SCCC(=O)Nc2c(C)n(C)n(-c3ccccc3)c2=O)cc1	-1
CC(=O)NC(Cc1ccccc1)P(=O)(O)O (stereo unspecified)	0
COC(=O)C1=C(C)N(Cc2cccc(C(F)(F)F)c2)C(=NCc2ccc3c(c2)OCO3)NC1c1ccccc1C(F)(F)F (stereo unspecified)	13*	TbREL1 confirm=20*
O=C(O)c1ccccc1-c1ccccc1C(=O)NNc1ccccc1	1
CC(=O)N1CCN(c2ccc(C(N)=O)cc2[N+](=O)[O-])CC1	6
Cc1ccc(-c2nnc(SCC(=O)Nc3ccc(Oc4ccccc4)cc3)n2-c2ccc(Cl)cc2)cc1	10
C#CCN1C(=O)[C@@](O)(c2cccn2C)c2cc(F)ccc21	-8
O=C(Nc1nnc(SCc2cccc(F)c2)s1)c1ccco1	14*	TbREL1 confirm=-1
Cc1ccc(C(=O)Nc2c(C)n(C)n(-c3ccccc3)c2=O)cc1S(=O)(=O)N1CCCCC1	5
N#Cc1ccccc1S(=O)(=O)N1CCN(CC(O)CN2CCOCC2)CC1 (stereo unspecified)	20*	TbREL1 confirm=11
CCCCn1cnc2c(oc3ccccc32)c1=O	3
CCCSc1nnc(NC(=O)CSc2sc3c(O)cc(=O)[nH]c3c2C#N)s1	27*	TbREL1 confirm=16*
COC(=O)[C@]12C[C@H](CC(=O)NCCc3ccccc3OC)C(=O)N(CCc3ccc(OC)c(OC)c3)C1=C[C@H](COCc1ccccc1)O[C@@H]2C	-4
SMILES	TbREL1 inh	others
CN(C)C(=O)COc1ccc(C(=O)/C=C/c2cccnc2)cc1	8
NS(=O)(=O)c1ccc(F)c(C(=O)O)c1	3
CCOC(=O)CC1C(=O)NCCN1S(=O)(=O)c1cccc(C(F)(F)F)c1 (stereo unspecified)	-2
CC(C)(C)OC(=O)C[C@H]1C/C=C\C[C@@H](CC(=O)N[C@H](CO)Cc2ccccc2)C(=O)N2CCC[C@H]2COC1=O	-1
CN(C)c1cccc(-c2cnc(N3CCC(C(N)=O)CC3)nc2)c1	3
Cc1ccc(N(C(=O)c2ccco2)C(C(=O)NC2CCCC2)c2ccco2)c(C)c1 (stereo unspecified)	-2
C=CCN=C1NC(c2ccccc2C(F)(F)F)C(C(=O)OC)=C(C)N1Cc1ccc(C(F)(F)F)cc1 (stereo unspecified)	14*	TbREL1 confirm=18*
CN(Cc1ccccc1)C(=O)OCc1cn(Cc2cc(F)cc(F)c2)nn1	0
COC(=O)C(Cc1ccc(O)cc1)NC(=O)Cn1cc(C)c(=O)[nH]c1=O (stereo unspecified)	11*	TbREL1 confirm=3
Oc1ccc(Oc2ccccc2F)c2cccnc12	-2
CC(O)c1nc2ccccc2n1C/C=C/c1ccccc1 (stereo unspecified)	1
Nc1ccc2nc(-c3cccnc3)[nH]c2c1	0
Cc1nc2c(C(=O)N3CCCC3)cnn2c(C)c1Cc1c(F)cccc1Cl	7
O=C(/C=C/c1cccnc1)c1ccc([N+](=O)[O-])cc1	11*	TbREL1 confirm=11
COc1ccc(C)cc1NS(=O)(=O)c1ccccc1	-3
CCCCNC(=O)C1CCCN1C(=O)NCc1ccccc1OC (stereo unspecified)	1
O=C(C1CCC1)N1CCc2cc(S(=O)(=O)N3CCCC3)ccc21	2
Cc1cccc(NC(=O)[C@H]2CC(=O)O[C@@H]2c2ccccc2)c1C	2
COc1ccc(CN(C)C(=O)C2CCCN(c3nc4ccccc4o3)C2)cc1 (stereo unspecified)	-2
O=C(Nc1nc(-c2ccco2)c(-c2ccco2)s1)c1cnccn1	20*	TbREL1 confirm=3
COc1cc(OC)cc(C(C)c2ccc(C)cc2)c1 (stereo unspecified)	0
Cn1cccc1CC(=O)NN=Cc1cccc(F)c1	1
Cc1ccc(-c2cc3nc(-c4ccco4)cc(N4CCN(Cc5ccoc5)CC4)n3n2)cc1	1
